Assay outcomes as filed in PubChem.
The full list was thinned out, with hits kept by preference.
Dicer processing = human Dicer pre-microRNA cleavage inhibition; Q9UPY3; cat-ELCCA pre-miR-21 Dicer processing, chemiluminescence; stronger effect = higher value; z-score at 25 µM; 6% of 47,000 active; in the data active = z-score above about 3, passing the limit was not always enough;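 also: plate controls were vehicle for no effect and no enzyme for full effect; higher signal means more uncleaved substrate so more Dicer inhibition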
Active calls of the source: *.

SMILES	Dicer processing
CC(O)CNC(=O)C(=O)NCC1CCCO1 (configuration not stated)	1.2
Cc1cc(-c2n[nH]c(=S)n2C)nn1-c1ccc([N+](=O)[O-])cc1	-2.22
O=C(CSc1nc2ccccc2o1)NC(=O)CSc1nc2ccccc2o1	2.47
CCCCCCCC1CC/C(=C/c2ccc(C#N)cc2)C1=O (configuration not stated)	-2.13
COc1cc(C2=NNC(=O)CC2)cc(OC)c1OC	-1.52
CCOC(=O)c1sc(SCc2ccc(Cl)cc2)c(S(=O)(=O)C(C)C)c1-n1cccc1	-0.02
COC(=O)Oc1ccc2c(=O)c(Oc3ccccc3Cl)coc2c1	0.07
O=C(Nc1cccc(Cl)c1)c1nn2c(C(F)(F)F)cc(-c3ccco3)nc2c1Cl	3.98*
Oc1ccc2ccccc2c1N=Nc1cccc(Cl)c1	3.73
COc1ccc(Br)c(C(=O)/C(C#N)=C/c2ccc(N(C)C)cc2)c1	6.19*
O=C(CSc1nc2ccccc2nc1N1CCOCC1)N1CCN(c2cccc(Cl)c2)CC1	3.55*
COc1cc([N+](=O)[O-])c(OC)cc1SCC(=O)NNS(=O)(=O)c1cc(Cl)c(Cl)cc1Cl	-0.58
Cc1cccn2cc(-c3cccc(NS(=O)(=O)c4ccc(Br)cc4)c3)nc12	4.06*
CC1(C)CC(=O)C2=C(C1)c1c(ccc3ccccc13)NC2c1ccc(O)cc1 (configuration not stated)	1
Cc1ccc(S(C)(=O)=NC(=O)Nc2ccc(Cl)cc2)cc1 (configuration not stated)	0.02
CC(c1ccccc1)n1c(SCC(=O)c2cc(-c3ccccc3)no2)n[nH]c1=O (configuration not stated)	-3.1
CC(=O)C(C=Nc1ccc(Cl)cc1Cl)C(C)=O	-0.48
COc1ccc(C2Nc3cc(C)c(C)cc3NC3=C2C(=O)CC(C)(C)C3)cc1OC (configuration not stated)	-0.97
Cc1nc(SCC(=O)c2ccccc2)c(C#N)c(C)c1C	4.36*
CC1CCN(C(=O)CCSc2nc(-c3ccco3)cc(C(F)(F)F)n2)CC1	0.51
CN1CCN(C(=O)CSc2nc3c(c(C(F)(F)F)n2)CCc2ccccc2-3)CC1	0.06
O=c1nc(-c2ccc(Cl)cc2)c2ccccc2[nH]1	-0.4
C=CCSc1nc2c(c(=O)n1CC)C1(CCCC1)Cc1ccccc1-2	-0.82
COc1ccccc1OCCN1C(=O)C(O)(c2c[nH]c3ccccc23)c2ccccc21 (configuration not stated)	-0.88
Cc1ccc(CC2CC(=O)N(c3ccc(C(=O)O)cc3)C2=O)cc1 (configuration not stated)	2.34
SMILES	Dicer processing
O=C(c1ccc2c(c1)OCO2)N1CCN(Cc2ccc3c(c2)OCO3)CC1	-0.91
O=C(O)CCCNC1=NCCS1	-1.52
O=C(CCc1ccccc1)NN1CC(=O)N(c2cc(Cl)cc(Cl)c2)CC1=O	-0.43
COC(=O)c1sccc1-c1ccc(CN2CCC(c3ccccc3OC)CC2)o1	-2.46
Cc1onc(-c2c(Cl)cccc2Cl)c1C(=O)NCCSC1=NCCN1	0
NC(=O)C1CCN(C(=O)CCC(=O)O)CC1	3.5*
Cc1ccc(NC(=O)c2cccnc2Sc2cccc(C(F)(F)F)c2)cc1	0.01
Cn1c(-c2ccc(F)cc2)cnc1NCc1ccccc1Cl	2.11
CCOC(=O)c1ccc(Oc2sccc2[N+](=O)[O-])cc1	3.43*
O=C(O)/C=C/C(=O)Nc1ccc(-n2nc(C(F)(F)F)cc2C(F)(F)F)cc1	20.1
Cc1ccc(C)c(Nc2n[nH]c(=S)s2)c1	4.61*
CCOC(=O)C1=C(C)N=C2SCC(=O)N2C1c1ccc(OC)c(OCC)c1 (configuration not stated)	-1.84
CCOc1ccc2c(c1)C(C)=CC(C)(C)N2S(=O)(=O)c1ccc(Cl)cc1	0.79
COC(=O)c1ccc(C2C3=C(CCCC3=O)NC3=C2C(=O)c2ccccc23)cc1 (configuration not stated)	-0.7
O=C(CC1(O)C(=O)N(Cc2ccccc2)c2ccc(Br)cc21)c1ccc2c(c1)OCO2 (configuration not stated)	2.78
Cc1ccc(O)c(C2=NN3C(C2)c2ccccc2OC3c2cccnc2)c1 (configuration not stated)	2.95
NC(=O)C1CCN(C(=O)CSc2ncccn2)CC1	3.6*
CCCn1c(NCc2cc(Cl)ccc2O)nc2ccccc21	1.67
O=C(O)CCC(=O)Nc1nncs1	0.28
O=C(O)CCCC(=O)Nc1nc2ccccc2s1	2.48
O=C1C2C3C=CC(C3)C2C(=O)N1c1cccc(N2C(=O)C3C4C=CC(C4)C3C2=O)n1 (configuration not stated)	12.5
O=c1oc(-c2ccccc2)nc2c1oc1ccc(Cl)cc12	2.53
CC(=O)Nc1cc(C)c(Br)cc1[N+](=O)[O-]	0.37
Cn1c(=O)c2c(nc(N/N=C/c3cccc(O)c3)n2Cc2ccccc2Br)n(C)c1=O	3.38*
COc1ccc(Cc2nnc(SCC3CC3)n2-c2ccc(F)cc2)cc1OC	1
COC(=O)c1ccc(C2Oc3ccc(Br)cc3C3CC(c4ccco4)=NN32)cc1 (configuration not stated)	2.38
